# TDP1 cell noCPT: qHTS for Inhibitors of human tyrosyl-DNA phosphodiesterase 1 (TDP1): qHTS in cells in absence of CPT; 420,000 tested, 15% active; AID 686978, 2013; DT40 Tdp1-/- hTDP1 cells, no CPT, ATP luminescence, 48 h; Potency, µM (top dose mostly 46.2 µM), actives largely listed as inhibitors; note: nearly all actives have a fitted effect of over 55% in size
#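 Compound effects on proliferation are scored in DT40 Tdp1-/-;hTDP1 cells in the absence of CPT. ATP levels (CellTiter-Glo luminescence) are recorded after a ≥48 hr, 37 °C incubation.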
# HT1080NT lethal: kills 2HG-producing HT-1080-NT fibrosarcoma cells | HT-1080-NT fibrosarcoma viability, CellTiter-Glo ATP luminescence, 48 h | Potency, µM (titrated, usually from 46.1 µM), actives largely listed as cytotoxic | 360,000 tested, 1.6% active;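 note: NT is the 2HG producing partner of a matched IDH1 knockdown line; nearly all actives have a fitted effect of over 55% in size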
#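 HT-1080-NT fibrosarcoma cells (2HG-overproducing), 750 cells/well in RPMI with 5% FBS, dosed after 2 h and incubated 48 h at 37C. CellTiter-Glo luminescence normalized to DMSO and no-cell wells; concentration-response curves fitted and classed.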
# HT1080 IDH1KD tx: toxicity to HT-1080 IDH1 knockdown cells (counter line). HT-1080 IDH1 knockdown viability, ATP luminescence, 48 h. Potency, µM (top dose mostly 46.1 µM), usual class: cytotoxic. 360,000 tested, 2% active. AID 686971
#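 Viability of IDH1-knockdown HT-1080 fibrosarcoma cells was assessed by CellTiter-Glo after 48 h at 37 °C with titrated compound; concentration-effect curves were classified by fit quality and response size.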
# IL1B secr inh: inflammasome signaling inhibition, IL-1 beta readout; THP-1 LPS/ATP IL-1B secretion, AlphaLISA, 16 h; stronger effect = lower value; activity change, % at 57.5 µM; 360,000 tested, 4.7% active; in the data active = activity change below about -50%; inconclusive = mostly about -30% to -49%
#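 THP-1 cells pretreated 1 hr with compounds (up to 57.5 uM final), then stimulated with LPS (250 ng/mL final) plus ATP (1.25 mM final); secreted IL-1B measured by AlphaLISA after 16 hr, decreased signal indicating inhibition.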
# DT40 TDP1 CPT: growth inhibition of DT40 Tdp1-/-;hTDP1 cells with camptothecin (screen for TDP1 inhibitors) | Potency, µM (doses to about 46.2 µM), most hits filed as inhibitors | 420,000 tested, 12% active | chicken DT40 Tdp1-/-;hTDP1 cells + 20 nM CPT, ATP luminescence, 48 h | AID 686979; note: nearly all actives have a fitted effect of over 55% in size
#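 Chicken DT40 Tdp1-/- cells stably complemented with human TDP1 were seeded at 400 cells/well in medium containing 20 nM camptothecin, exposed to pin-transferred compounds, and grown at 37 °C for at least 48 hr. Viability was read as ATP luminescence.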
# Hits are given with their value; i = inactive; ? = inconclusive; nt = not tested or not shown. Most compounds without a hit are left out; they make up all but 19% or so of the library. Unless noted, calls come from the whole dose curve; as a rule, active = well fitted curve in the direction sought with a large enough effect; inconclusive = small, poorly fitted or top-dose-only effect, or another doubt; inactive = no such curve, though single readings can be large; an effect the other way counts as inactive or inconclusive.
SMILES,TDP1 cell noCPT,HT1080NT lethal,HT1080 IDH1KD tx,IL1B secr inh,DT40 TDP1 CPT
O=C(NC1CCCC1)c1cnn(-c2ccc(F)cc2F)c1C1CCNCC1,?,nt,nt,nt,i
Cc1cc(C)n(C(=O)/C(C#N)=N\Nc2ccccc2[N+](=O)[O-])n1,i,i,i,i,i
CC1CCCCN1S(=O)(=O)c1ccc(C(=O)N2CCOCC2)cc1 (stereo not given),i,i,i,i,i
Cc1oc(-c2cccc(Cl)c2)nc1CN1CCC(C(=O)NCCCN2CC(C)CC(C)C2)CC1 (stereo not given),21µM,i,i,i,?
O=c1[nH][nH]c(=O)c2c1[nH]c(=S)n2Cc1ccccc1,i,i,i,i,i
CCc1cccc(NC(=O)c2nc(-c3ccncc3)no2)c1,i,nt,nt,nt,?
CCOc1ccc2nc(NC(=O)c3ccoc3C)sc2c1,8.2µM,2.3µM,3.7µM,?,9.2µM
CCOC(=O)C1CCCN(C(=O)c2cc(C#N)cs2)CC1 (stereo not given),i,i,i,i,i
Cc1cccc(C)c1NC(=O)c1cc(S(=O)(=O)N2CCC3(CC2)OCCO3)ccc1F,i,i,i,i,i
CC(C)CC(N)c1csc(Nc2cnccn2)n1 (stereo not given),9.2µM,i,i,i,13µM
COc1ccccc1N1CCN(CC(=O)c2c[nH]c3ccccc23)CC1,10.3µM,i,i,i,?
CCN(CC(=O)Nc1cccc(OC)c1)c1ncnc2sc(C)c(C)c12,20.6µM,i,i,i,20.6µM
Cc1ccc(-n2ncc3c(NCC(C)C)ncnc32)c(C)c1,?,nt,nt,nt,23.1µM
CCNC(=O)C1(C)CCN(C(=O)c2ccccc2C(F)(F)F)C1 (stereo not given),i,i,i,i,i
c1ccc(-c2ccccc2OCCCCN2CCCCCC2)cc1,?,i,i,i,18µM
S=C(NCc1ccc(Cl)cc1Cl)NC1CCCCC1,?,?,?,i,?
Cc1ccc(NC(=O)CS(=O)Cc2nc(-c3ccc(C)cc3)oc2C)cc1 (stereo not given),20.6µM,i,i,i,?
COc1ccc(S(=O)(=O)N2CCCCC2c2cc(C(=O)Nc3ccc4c(c3)OCO4)no2)cc1 (stereo not given),15µM,i,?,i,18µM
CCN(CC)c1ccc(-c2sc(Nc3ccccc3)n[n+]2-c2ccc(F)cc2)cc1,25.9µM,i,?,i,?
COc1ccc(S(=O)(=O)N(C)C[C@@H]2Oc3c(NS(C)(=O)=O)cccc3C(=O)N([C@@H](C)CO)C[C@H]2C)cc1,i,i,i,i,i
O=C(c1ccc(OC2CCN(C/C=C/c3ccc(F)cc3)CC2)cc1)N1CCCC1,?,i,?,-71,26µM
CCOC(=O)CSc1nc2ccccc2c(=O)n1Cc1ccco1,i,i,i,i,i
CN(C)C(=O)c1ccc(-c2ccc3ncnc(N(C)Cc4ccco4)c3c2)cc1,?,nt,nt,nt,5.8µM
O=C(NCc1cccnc1)c1csc([C@@H]2O[C@H](CO)[C@H](O)[C@H](O)[C@H]2O)n1,i,i,i,i,i
N#Cc1cnn(-c2nc3sc4c(c3c(=O)[nH]2)CCCC4)c1N,14.6µM,i,i,i,20.6µM
SMILES,TDP1 cell noCPT,HT1080NT lethal,HT1080 IDH1KD tx,IL1B secr inh,DT40 TDP1 CPT
COc1cccc(NC(=O)c2ccc3nc(C)sc3c2)c1,?,i,i,i,18.4µM
Cn1c(SCc2cccc3ccccc23)nnc1-c1ccco1,?,i,?,i,13µM
CC1CCN(CC(=O)N2CCN(c3ccccc3)CC2)CC1,i,i,i,i,i
CN1OC[C@@H]2CN(Cc3cc(Cl)cc(Cl)c3)[C@H](c3cccc(-c4ccc(C#N)cc4)c3)C[C@@H]21,?,i,i,?,20.6µM
O=C(O)c1ccc(-n2ncc(Cl)c(Cl)c2=O)cc1,5.8µM,5.8µM,18µM,-102,6.5µM
CCOC(=O)c1sc(N(Cc2ccccc2)C(=O)CSc2ncn[nH]2)nc1C,?,i,i,-52.2,?
Cc1ccc(C(=O)NNC(=O)CCCN2C(=O)/C(=C/c3ccccc3Cl)SC2=S)cc1,?,i,i,-106.9,?
Cc1cc(C)nc(/N=C(/NC(=O)Nc2cccc(Cl)c2)Nc2ccccc2)n1,18µM,i,i,i,?
CCCCC(=O)N(C)c1c(C)nc2ccc(C(=O)NCCN(C)C)cn12,i,i,i,i,i
COc1ccccc1C(=O)Nc1ccnn1C1CCN(CC2CC=CCC2)CC1 (stereo not given),i,i,i,i,i
Cc1sc(NC(=O)C2=COCCO2)nc1-c1ccc(F)cc1,20.6µM,i,i,i,16.4µM
Cc1oc2cc3oc(=O)c(CC(=O)N[C@H](C(=O)N[C@@H](C(=O)O)c4ccccc4)C(C)C)c(C)c3cc2c1C,i,i,i,i,i
CCCn1c(SCc2nc(-c3ccccc3C)no2)nnc1-c1ccc(Cl)cc1,16µM,nt,nt,nt,13µM
CCn1c(SCC(N)=O)nc2sc3c(c2c1=O)CCN(C)C3,13µM,i,i,i,23.1µM
CCC(C)C(=O)Nc1nnc(SCC(=O)Nc2ccccc2F)s1 (stereo not given),?,i,i,i,?
CCCn1c2ccccc2c2cnn(CC(=O)NC3CCCCC3C)c(=O)c21 (stereo not given),18µM,i,i,i,?
COc1ccc(Oc2c(Cl)cnn(-c3ccc(Cl)c(Cl)c3)c2=O)cc1,?,18µM,?,-113,?
COc1ccccc1NC(=O)Cc1nnc(SCC(=O)Nc2ccccc2F)n1C,?,i,i,i,16µM
COc1cc2c(cc1OC)CN(c1ccc(C(F)(F)F)cn1)CC2,16.4µM,?,?,-90.0,?
COc1ccccc1-c1cc(C(F)(F)F)nc(S(=O)(=O)CCCC(=O)Nc2cc(Br)ccc2O)n1,i,nt,nt,nt,i
CCOc1ncccc1C(=O)NCC(c1ccco1)N1CCCCC1 (stereo not given),?,i,i,i,20.6µM
COc1ccccc1-c1nnc(Sc2nc([N+](=O)[O-])nn2C)o1,16µM,13µM,4µM,-100,?
C#Cc1ccc(NC(=O)C2(C)CCN2C(=O)Cc2ccc(C(C)C)cc2)cc1 (stereo not given),?,?,?,i,?

# Source: PubChem BioAssay
